# Key:
# POU1 (OCT1 POU domain) = POU1 (OCT1 POU domain) (human, UniProt P14859 260-458); test: EMSA-SELEX-seq; no BOB1; 20 mM Tris-HCl pH 7.6, 140 mM NaCl, 10% glycerol, 0.5 mM EDTA, 0.05% Triton X-100, 0.1 mg/mL BSA, 0.1 mg/mL poly(dI-dC), 5 mM DTT, room temperature, 20 min; high values mean tight binding; conditions: protein: recombinant; dsDNA, one strand shown
# Outline: (§1)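 After expression in E. coli BL21, tagged POU-domain proteins were purified under denaturing conditions and then renatured. Each binding reaction held 30 ng protein and 300 ng of a PCR-amplified double-stranded random 35-nt library in 20 μL Tris–HCl pH 7.6 binding buffer, with or without 28 ng coactivator protein, for 20 min at RT. Bands holding complexes were cut from native 6% PAGE, eluted and PCR-amplified across four rounds, and the output was Illumina-sequenced. The value given for binding preference is the share, in percent, of sequenced 8-mers fitting a motif pattern.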
# POU2 (OCT2 POU domain) = biological target: T1, POU2 (OCT2 POU domain) (human, UniProt P09086 175-386); test: as above; conditions: protein: recombinant; dsDNA, one strand shown
# T1 sequence: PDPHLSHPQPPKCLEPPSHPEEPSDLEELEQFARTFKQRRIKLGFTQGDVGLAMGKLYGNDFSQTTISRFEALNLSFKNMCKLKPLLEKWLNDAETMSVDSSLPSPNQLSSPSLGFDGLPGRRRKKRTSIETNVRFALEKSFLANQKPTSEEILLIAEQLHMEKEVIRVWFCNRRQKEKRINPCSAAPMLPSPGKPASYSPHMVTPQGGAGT
# Outline: as §1
# [1] = biological target: POU1 (OCT1 POU domain);BOB1 (OBF1, OCA-B) (human;human, UniProt P14859;Q16633 260-458;1-256, |); test: EMSA-SELEX-seq; with BOB1 (ternary complex band); 20 mM Tris-HCl pH 7.6, 140 mM NaCl, 10% glycerol, 0.5 mM EDTA, 0.05% Triton X-100, 0.1 mg/mL BSA, 0.1 mg/mL poly(dI-dC), 5 mM DTT, room temperature, 20 min; high values mean tight binding; conditions: protein: recombinant;recombinant; copies: 1;1; dsDNA, one strand shown
# Outline: as §1
# [2] = biological target: T2, POU2 (OCT2 POU domain);BOB1 (OBF1, OCA-B) (human;human, UniProt P09086;Q16633 175-386;1-256, |); test: as above; conditions: protein: recombinant;recombinant; copies: 1;1; dsDNA, one strand shown
# T2 sequence 1: T1 sequence
# T2 sequence 2: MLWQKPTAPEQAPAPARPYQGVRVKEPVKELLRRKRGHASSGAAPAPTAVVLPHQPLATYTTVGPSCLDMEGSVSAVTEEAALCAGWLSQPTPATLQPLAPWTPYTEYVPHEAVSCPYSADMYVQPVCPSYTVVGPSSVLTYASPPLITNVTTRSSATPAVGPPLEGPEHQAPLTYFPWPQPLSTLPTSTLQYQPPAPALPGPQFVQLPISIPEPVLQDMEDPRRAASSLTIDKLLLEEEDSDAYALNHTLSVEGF
# Outline: as §1
# POU1 (OCT1 POU domain), sequence (P14859 260-458): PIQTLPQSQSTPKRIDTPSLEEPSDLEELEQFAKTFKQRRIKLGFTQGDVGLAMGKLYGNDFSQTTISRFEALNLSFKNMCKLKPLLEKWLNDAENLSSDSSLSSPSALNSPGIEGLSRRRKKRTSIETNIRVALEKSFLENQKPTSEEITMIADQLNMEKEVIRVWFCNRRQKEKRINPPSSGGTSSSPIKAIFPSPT
Sequence,binding signal (POU1 (OCT1 POU domain)),binding signal (POU2 (OCT2 POU domain)),binding signal [1],binding signal [2]
AACCGAAG,0.0172 % of ANNNNAAN 8-mers,0.0201 % of ANNNNAAN 8-mers,0.0168 % of ANNNNAAN 8-mers,0.014 % of ANNNNAAN 8-mers
AATCGAAC,0.0366 % of ANNNNAAN 8-mers,0.0334 % of ANNNNAAN 8-mers,0.0347 % of ANNNNAAN 8-mers,0.0512 % of ANNNNAAN 8-mers
ATGTCAAC,0.0214 % of ANNNNAAN 8-mers,0.023 % of ANNNNAAN 8-mers,0.0273 % of ANNNNAAN 8-mers,0.0215 % of ANNNNAAN 8-mers
AGATGAAC,0.0286 % of ANNNNAAN 8-mers,0.0363 % of ANNNNAAN 8-mers,0.0207 % of ANNNNAAN 8-mers,0.0256 % of ANNNNAAN 8-mers
ACAGGAAC,0.0244 % of ANNNNAAN 8-mers,0.0265 % of ANNNNAAN 8-mers,0.0222 % of ANNNNAAN 8-mers,0.0239 % of ANNNNAAN 8-mers
ACCGAAAT,0.0404 % of ANNNNAAN 8-mers,0.0426 % of ANNNNAAN 8-mers,0.0437 % of ANNNNAAN 8-mers,0.0479 % of ANNNNAAN 8-mers
ATGGGAAC,0.0496 % of ANNNNAAN 8-mers,0.0443 % of ANNNNAAN 8-mers,0.0488 % of ANNNNAAN 8-mers,0.0421 % of ANNNNAAN 8-mers
AAGATAAC,0.0248 % of ANNNNAAN 8-mers,0.0334 % of ANNNNAAN 8-mers,0.0285 % of ANNNNAAN 8-mers,0.0388 % of ANNNNAAN 8-mers
ACCGTAAC,0.0118 % of ANNNNAAN 8-mers,0.019 % of ANNNNAAN 8-mers,0.018 % of ANNNNAAN 8-mers,0.0272 % of ANNNNAAN 8-mers
AATCTAAG,0.0553 % of ANNNNAAN 8-mers,0.0587 % of ANNNNAAN 8-mers,0.062 % of ANNNNAAN 8-mers,0.0545 % of ANNNNAAN 8-mers
ACTGTAAT,0.0572 % of ANNNNAAN 8-mers,0.0788 % of ANNNNAAN 8-mers,0.0464 % of ANNNNAAN 8-mers,0.0504 % of ANNNNAAN 8-mers
ACAGGAAT,0.0622 % of ANNNNAAN 8-mers,0.0685 % of ANNNNAAN 8-mers,0.0476 % of ANNNNAAN 8-mers,0.0702 % of ANNNNAAN 8-mers
ATGCTAAG,0.149 % of ANNNNAAN 8-mers,0.156 % of ANNNNAAN 8-mers,0.0777 % of ANNNNAAN 8-mers,0.0726 % of ANNNNAAN 8-mers
AGACAAAA,0.0675 % of ANNNNAAN 8-mers,0.0489 % of ANNNNAAN 8-mers,0.0808 % of ANNNNAAN 8-mers,0.0322 % of ANNNNAAN 8-mers
AGCTGAAT,0.0561 % of ANNNNAAN 8-mers,0.0725 % of ANNNNAAN 8-mers,0.0492 % of ANNNNAAN 8-mers,0.0471 % of ANNNNAAN 8-mers
ACCGAAAA,0.0248 % of ANNNNAAN 8-mers,0.0322 % of ANNNNAAN 8-mers,0.0226 % of ANNNNAAN 8-mers,0.0165 % of ANNNNAAN 8-mers
ACCCCAAT,0.0145 % of ANNNNAAN 8-mers,0.0167 % of ANNNNAAN 8-mers,0.0172 % of ANNNNAAN 8-mers,0.019 % of ANNNNAAN 8-mers
AGGCTAAT,0.133 % of ANNNNAAN 8-mers,0.197 % of ANNNNAAN 8-mers,0.0675 % of ANNNNAAN 8-mers,0.0908 % of ANNNNAAN 8-mers
AGGGTAAG,0.0503 % of ANNNNAAN 8-mers,0.0541 % of ANNNNAAN 8-mers,0.0531 % of ANNNNAAN 8-mers,0.0776 % of ANNNNAAN 8-mers
AATACAAC,0.0412 % of ANNNNAAN 8-mers,0.0403 % of ANNNNAAN 8-mers,0.0336 % of ANNNNAAN 8-mers,0.0545 % of ANNNNAAN 8-mers
ATAAGAAA,0.1 % of ANNNNAAN 8-mers,0.0955 % of ANNNNAAN 8-mers,0.118 % of ANNNNAAN 8-mers,0.0826 % of ANNNNAAN 8-mers
AGAAGAAA,0.0507 % of ANNNNAAN 8-mers,0.0685 % of ANNNNAAN 8-mers,0.055 % of ANNNNAAN 8-mers,0.0471 % of ANNNNAAN 8-mers
AGTCAAAT,0.566 % of ANNNNAAN 8-mers,0.367 % of ANNNNAAN 8-mers,1.18 % of ANNNNAAN 8-mers,1.04 % of ANNNNAAN 8-mers
ATACCAAT,0.0465 % of ANNNNAAN 8-mers,0.0518 % of ANNNNAAN 8-mers,0.0394 % of ANNNNAAN 8-mers,0.0471 % of ANNNNAAN 8-mers
AGATGAAG,0.0328 % of ANNNNAAN 8-mers,0.0368 % of ANNNNAAN 8-mers,0.0316 % of ANNNNAAN 8-mers,0.0297 % of ANNNNAAN 8-mers
ACAATAAG,0.0339 % of ANNNNAAN 8-mers,0.042 % of ANNNNAAN 8-mers,0.0375 % of ANNNNAAN 8-mers,0.0396 % of ANNNNAAN 8-mers
ACCAGAAA,0.029 % of ANNNNAAN 8-mers,0.0242 % of ANNNNAAN 8-mers,0.0254 % of ANNNNAAN 8-mers,0.0157 % of ANNNNAAN 8-mers
AAACTAAG,0.0484 % of ANNNNAAN 8-mers,0.0478 % of ANNNNAAN 8-mers,0.0636 % of ANNNNAAN 8-mers,0.052 % of ANNNNAAN 8-mers
AATGAAAA,0.164 % of ANNNNAAN 8-mers,0.152 % of ANNNNAAN 8-mers,0.202 % of ANNNNAAN 8-mers,0.114 % of ANNNNAAN 8-mers
ATTTTAAC,0.0812 % of ANNNNAAN 8-mers,0.0921 % of ANNNNAAN 8-mers,0.0652 % of ANNNNAAN 8-mers,0.0652 % of ANNNNAAN 8-mers

# From PMC10812921, “Transcriptional Coactivator BOB1 (OBF1, OCA-B) Modulates the Specificity of DNA Recognition by the POU-Domain Factors OCT1 and OCT2 in a Monomeric Configuration”
